In PubChem BioAssay (EPA / NIEHS):
Records with an inconclusive call do not appear. Activity calls are given as the source filed them. Rule for the calls: active = hit-call score of the fitted dose curve at least 0.9, where 1 is the maximum; inconclusive = response in the unintended direction; inactive = score below 0.9.

biological target: human Protein Tyrosine Phosphatase Non-receptor Type 6 (PTPN6), PTPN6 (gene 5777) (UniProt P29350); experiment: NVS_ENZ_hPTPN6: NovaScreen (NVS) Enzymatic Assay for human Protein Tyrosine Phosphatase Non-receptor Type 6 (PTPN6) (AID 2283210)
Experimental: NVS_ENZ_hPTPN6 is a biochemical, single-readout assay that uses extracted gene-proteins from SF9 in a cell-free assay. Measurements were taken 1.33 hours after chemical dosing in a 384-well plate.NVS_ENZ_hPTPN6 is one of one assay component(s) measured or calculated from the NVS_ENZ_hPTPN6 assay. It is designed to make measurements of enzyme activity, a form of enzyme reporter, as detected with fluorescence intensity signals by Fluorescence and electrophoretic mobility shift technology.Data from the assay component NVS_ENZ_hPTPN6 was analyzed into 1 assay endpoint. This assay endpoint, NVS_ENZ_hPTPN6, was analyzed in the positive analysis fitting direction relative to DMSO as the negative control and baseline of activity. Using a type of enzyme reporter, loss-of-signal activity can be used to understand changes in the enzymatic activity as they relate to the gene PTPN6. Furthermore, this assay endpoint can be referred to as a primary readout, because this assay has produced multiple assay endpoints where this one serves a enzymatic activity function. To generalize the intended target to other relatable targets, this assay endpoint is annotated to the phosphatase intended target family, where the subfamily is non-receptor tyrosine phosphatase.
Binding assays used specific radioligands (tritiated, iodinated) with non-radioactive competitive displacement ligands in agonist or antagonist protocols (as indicated) and various reference compounds and inhibitors to titrate specific binding to receptors and transporters. Most enzyme assays (CYPs, kinases, phosphatases, proteases, HDACs) used recombinant protein and specific substrates (fluorescence mostly, some colorimetric and radioactive) and inhibitors, followed by a biochemical separation of substrate and product. All assays for the biochemical HTS were initially run in duplicate at a single concentration (10 uM for CYP450 assays and 25 uM for all others). […] Each assay was run with positive and negative controls, and concurrent controls on every plate. The follow-up (secondary) screen tested active chemical-pairs in concentration series, as well as a few additional assays not tested in the primary screen, some selected negative inactives, and several cases re-run in the concentration series for confirmatory purposes.

Chain of human Protein Tyrosine Phosphatase Non-receptor Type 6 (PTPN6), PTPN6 (gene 5777) (P29350 whole entry, looked up): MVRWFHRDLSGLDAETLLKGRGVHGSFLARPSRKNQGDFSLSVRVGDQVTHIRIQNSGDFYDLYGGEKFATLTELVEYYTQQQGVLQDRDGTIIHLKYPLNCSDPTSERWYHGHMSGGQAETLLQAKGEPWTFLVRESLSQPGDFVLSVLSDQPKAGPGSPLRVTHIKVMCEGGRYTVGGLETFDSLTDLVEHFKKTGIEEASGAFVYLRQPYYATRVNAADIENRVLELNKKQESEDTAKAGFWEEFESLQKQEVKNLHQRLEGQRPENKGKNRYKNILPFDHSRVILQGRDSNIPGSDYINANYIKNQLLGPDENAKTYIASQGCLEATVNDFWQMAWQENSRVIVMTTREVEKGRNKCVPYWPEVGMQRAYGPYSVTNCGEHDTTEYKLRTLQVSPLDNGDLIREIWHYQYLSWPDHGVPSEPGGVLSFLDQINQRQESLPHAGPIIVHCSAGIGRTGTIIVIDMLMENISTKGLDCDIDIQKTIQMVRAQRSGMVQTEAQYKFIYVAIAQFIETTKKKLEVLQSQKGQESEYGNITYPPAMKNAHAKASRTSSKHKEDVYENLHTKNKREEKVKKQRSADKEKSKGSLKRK

Question: With `C=CN1CCCC1=O` as the compound, how does the outcome read?
Answer: inactive

Question: Which outcome does the source give for `CNC(C)=O` here?
Answer: inactive

Question: How did the outcome turn out when `COS(C)(=O)=O` was run?
Answer: inactive

Question: `OCCOCCOCCO` was tested. Which outcome did it give?
Answer: inactive

Question: For `C[C@]12C=CC(=O)C=C1CC[C@H]1[C@@H]3C[C@@H](O)[C@](O)(C(=O)CO)[C@@]3(C)C[C@H](O)[C@@]12F`, which outcome is on record?
Answer: inactive

Question: `NNC(=O)c1ccncc1` was tested. Which outcome did it give?
Answer: inactive

Question: With `CC1(C)C(=O)N(Cl)C(=O)N1Cl` as the compound, how does the outcome read?
Answer: inactive

Question: `O=C(O)c1cccc(C(=O)O)c1` was tested. Which outcome did it give?
Answer: inactive

Question: With `O=S1(=O)CCCO1` as the compound, how does the outcome read?
Answer: inactive

Question: For `NC(=O)N1c2ccccc2C=Cc2ccccc21`, which outcome is on record?
Answer: inactive

Question: `NC(=O)NN=Cc1ccc([N+](=O)[O-])o1` was tested. Which AC50 did it give?
Answer: 10.9 µM (active)

Question: For `O=C(O)[C@H](O)[C@@H](O)C(=O)O`, which outcome is on record?
Answer: inactive

Question: Which outcome does the source give for `OC[C@H]1O[C@@H]2O[C@H]3[C@H](O)[C@@H](O)[C@@H](O[C@H]4[C@H](O)[C@@H](O)[C@@H](O[C@H]5[C@H](O)[C@@H](O)[C@@H](O[C@H]6[C@H](O)[C@@H](O)[C@@H](O[C@H]7[C@H](O)[C@@H](O)[C@@H](O[C@H]1[C@H](O)[C@H]2O)O[C@@H]7CO)O[C@@H]6CO)O[C@@H]5CO)O[C@@H]4CO)O[C@@H]3CO` here?
Answer: inactive

Question: With `c1ccc2ncccc2c1` as the compound, how does the outcome read?
Answer: inactive
